Screening data: PubChem, National Center for Advancing Translational Sciences (NCATS)
12-LOX inh – ALOX12 (human) lipoxygenase inhibition. purified 12hLO, xylenol orange hydroperoxide absorbance. 1.1% of 580,000 active. Potency, µM (titrated, usually from 108 µM), without a hit: at the top dose activity change, negative = inhibition, usual class: inhibitors. P18054. AID 1671190; also: potency is read from the fitted curve at half-maximal effect
Target sequence (P18054 whole entry, looked up): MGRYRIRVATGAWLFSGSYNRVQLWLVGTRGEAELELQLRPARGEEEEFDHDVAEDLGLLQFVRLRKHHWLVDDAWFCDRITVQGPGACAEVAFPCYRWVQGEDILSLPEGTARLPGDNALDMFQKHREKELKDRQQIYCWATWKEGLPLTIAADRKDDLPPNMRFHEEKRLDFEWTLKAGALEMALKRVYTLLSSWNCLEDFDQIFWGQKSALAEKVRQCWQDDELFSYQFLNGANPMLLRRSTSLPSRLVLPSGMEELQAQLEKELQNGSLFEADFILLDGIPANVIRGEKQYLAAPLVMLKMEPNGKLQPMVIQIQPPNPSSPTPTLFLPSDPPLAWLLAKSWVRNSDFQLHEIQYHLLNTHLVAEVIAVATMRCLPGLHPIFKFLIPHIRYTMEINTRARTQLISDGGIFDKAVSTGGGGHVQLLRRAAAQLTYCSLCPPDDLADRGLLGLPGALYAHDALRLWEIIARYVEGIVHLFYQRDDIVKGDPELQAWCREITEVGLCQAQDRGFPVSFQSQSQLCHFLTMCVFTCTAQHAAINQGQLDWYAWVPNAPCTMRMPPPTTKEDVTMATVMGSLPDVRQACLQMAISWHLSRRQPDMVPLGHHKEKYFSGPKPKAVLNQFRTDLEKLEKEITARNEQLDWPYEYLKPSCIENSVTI
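Purified human 12hLO (150 nM final) in 25 mM Hepes, 0.01% Triton X-100, pH 7.0 was preincubated 15 min at room temperature with compound. Then 40 uM arachidonic acid was added, 30 min. Hydroperoxide was read by Fe-XO absorbance ratio 573/405 nm.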
TDP1 cell noCPT – qHTS for Inhibitors of human tyrosyl-DNA phosphodiesterase 1 (TDP1): qHTS in cells in absence of CPT | DT40 Tdp1-/- hTDP1 cells, no CPT, ATP luminescence, 48 h | Potency, µM (titrated, usually from 46.2 µM), for the others: top-dose activity change, negative = growth inhibition, hits mostly inhibitors | 15% of 420,000 active; also: potency is read from the fitted curve at half-maximal effect; nearly all actives have a fitted effect of over 55% in size
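Seeded 400 DT40-hTDP1 cells/well (vehicle DMSO, no 20 nM CPT); pinned compounds; ≥48 hr at 37 °C; CellTiter-Glo luminescence as viability measure.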
DT40 TDP1 CPT – growth inhibition of DT40 Tdp1-/-;hTDP1 cells with camptothecin (screen for TDP1 inhibitors) | 12% of 420,000 active | Potency, µM (series often up to 46.2 µM), for the others: at the highest dose activity change, negative = growth inhibition, usual class: inhibitors | chicken DT40 Tdp1-/-;hTDP1 cells + 20 nM CPT, ATP luminescence, 48 h; also: potency is read from the fitted curve at half-maximal effect; nearly all actives have a fitted effect of over 55% in size
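Cell growth measured by CellTiter-Glo luminescence after a minimum 48 h, 37 C compound exposure with 20 nM CPT in Tdp1-knockout DT40 cells stably expressing hTDP1, seeded 400/well; qHTS titration format.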
HT1080-NT tox – kills 2HG-producing HT-1080-NT fibrosarcoma cells | HT-1080-NT fibrosarcoma viability, CellTiter-Glo ATP luminescence, 48 h | Potency, µM (series often up to 46.1 µM), inactives show at the highest dose activity, negative = less viability, hits mostly cytotoxic | 1.6% of 360,000 active;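 also: NT is the 2HG producing partner of a matched IDH1 knockdown line; potency is read from the fitted curve at half-maximal effect; 0% = DMSO-treated cells and -100% = media-only wells without cells; nearly all actives have a fitted effect of over 55% in size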
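Viability by CellTiter-Glo luminescence after 48 h compound exposure at 37C of HT-1080-NT cells (750/well, RPMI, 5% FBS). % activity scaled between DMSO wells and medium-only wells, then curve-fitted and categorized by curve class.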
IL1B secr inh – inhibitors of inflammasome signaling (IL-1 beta secretion); THP-1 LPS/ATP IL-1B secretion, AlphaLISA, 16 h; hits give low values; activity change, % at 57.5 µM; 4.7% of 360,000 active; in the data active = activity change below about -50%; inconclusive = mostly about -30% to -49%
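Secreted IL-1B measured by AlphaLISA bead assay after 16 h compound exposure of THP-1 cells; compounds (final up to 57.5 uM) added 1 h before LPS (250 ng/mL) and ATP (1.25 mM) stimulation; lower signal means less secretion.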
HT1080 IDH1KD tx – kills HT-1080 cells with IDH1 knockdown; HT-1080 IDH1 knockdown viability, ATP luminescence, 48 h; Potency, µM (series often up to 46.1 µM), inactives show at the top dose activity, negative = toxicity, actives largely listed as cytotoxic; 2% of 360,000 active; AID 686971;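 also: potency is read from the fitted curve at half-maximal effect; 0% = DMSO wells and -100% = cell-free medium wells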
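% activity derives from luminescence (CellTiter-Glo), normalised to DMSO and no-cell wells. HT-1080-IDH1KD cells, 750/well, had 48 h compound exposure at 37 °C.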
Active calls of the source: *; ? = inconclusive; · = no result given; ! = not active in a repeat; [ ] = another dose, or the depositor's remark. Shown is part of a subset that was picked to be rich in hits. Unless noted, calls follow the shape of the dose curve; as a rule, active = well fitted curve in the direction sought with a large enough effect; inconclusive = small, poorly fitted or top-dose-only effect, or another doubt; inactive = no such curve, though single readings can be large; an effect the other way counts as inactive or inconclusive. Unless noted, % is scaled to controls: 0 for no effect and ±100 for the full control effect.

SMILES | 12-LOX inh | TDP1 cell noCPT | DT40 TDP1 CPT | HT1080-NT tox | IL1B secr inh | HT1080 IDH1KD tx
Cc1ccc(OCC(=O)Nc2ccc(C)c(S(=O)(=O)N3CCCCC3)c2)c([N+](=O)[O-])n1 | ? | ? | ? | -4% | -28 | -10%
O=C1CC(c2ccccc2F)c2cc3c(cc2N1)CCC3 (stereo not drawn) | 22% | 4.6µM* | 3.3µM* | 1.6µM* | 41 | 0.89µM*
Cc1occc1-c1nnc(SCC(=O)Nc2ccccc2)n1Cc1ccccc1 | -9% | ? | -20% | -12% | -10 | 0%
O=C(CSc1nnc(CN2CCOCC2)n1-c1ccc(Cl)cc1)Nc1ccc2c(c1)OCO2 | 23% | -2% | 4% | -24% | -1 | -1%
OCC(Cc1ccco1)Cn1ccnc1-c1ccccn1 (stereo not drawn) | 55% | · | · | · | · | ·
CC(NC(=O)CCc1ncc(-c2ccccc2)o1)c1ccc(S(C)(=O)=O)cc1 (stereo not drawn) | 10% | · | · | · | · | ·
CCc1ccc2[nH]c(=O)c(CN(Cc3ccccc3OC)Cc3nnnn3Cc3ccco3)cc2c1 | 0% | ? | ? | ? | -82* | ?
O=C(Nc1ccc(F)cc1)c1cccn1-c1nnc(N2CCCCC2)s1 | -13% | ? | ? | · | · | ·
CCCCCn1c(CCNC(=O)c2cccs2)nc2ccccc21 | 17% | ? | ? | ? | -77* | 3%[9.24 µM]
CC(C)CCN(C(=O)c1csnn1)C(C(=O)NC1CCCC1)c1ccc(F)cc1 (stereo not drawn) | -3% | -29% | -16% | -25% | -63* | -2%
Cc1ccc(-c2cnc(CCC(=O)Nc3ccn(C)n3)o2)cc1 | 35% | · | · | · | · | ·
OC(COc1ccccc1)CN1CCN(CC(O)COc2ccccc2)CC1 (stereo not drawn) | ? | 10% | 1% | -1% | 9 | -9%
CC(O)(c1cccc(F)c1)c1nc(-c2cccc(C(=O)O)c2)cs1 (stereo not drawn) | -3% | -1% | -1% | 9% | 19 | 0%
CNC(=O)Nc1ccc(S(N)(=O)=O)cc1 | -69% | 5% | 11% | -11% | 7 | 12%
Cc1cccc(-n2c3nc(=O)n(C)c(=O)c-3cc3c(Cl)cccc32)c1C | ? | -2% | 6% | · | · | ·
CCc1ccc(N2CC(C(=O)Nc3ccc(S(=O)(=O)N4CCOCC4)cc3)CC2=O)cc1 (stereo not drawn) | ? | ? | ? | -8% | -61* | -1%
Cc1ccc(C)c(Cn2nnc(C(=O)Nc3ccc4c(c3)OCCO4)c2N)c1 | -2% | ? | ? | -11% | -17 | -13%
CCC(=O)Nc1sc(Cc2ccc3c(c2)OCO3)c(C)c1C(N)=O | ? | ? | ? | -9% | 0 | -15%
CC1CCCN1c1ncnc2c1CN(c1cccnc1)C(=O)CN2C (stereo not drawn) | 42%[176 µM] | · | · | · | · | ·
C=CCn1c(-c2ccccn2)n[nH]c1=S | 10µM* | 3% | -5% | 20% | 9 | 10%
Cc1ccc2c(c1)C(=O)C1(O)CCN(c3ccccc3)C1=N2 (stereo not drawn) | 6%[176 µM] | 6.3µM* | 8.9µM* | · | · | ·
CSCC[C@H](N)C(=O)N1CCC(C(=O)N[C@H](C(=O)NCc2ccccc2F)C(C)C)CC1 | -26% | 8% | 20% | 0% | 0 | -1%
Cc1ccc(C)c(Oc2cc(NC(=O)CCCn3nc(C)c([N+](=O)[O-])c3C)cc([N+](=O)[O-])c2)c1 | -8% | ? | ? | 16µM* | ? | ?
FC(F)(F)c1cccc(NC(=S)NC(c2ccccc2)c2ccccc2)c1 | 35µM* | 5.2µM* | 3.7µM* | ? | -1 | ?
CC(C)(C)CN1CC(NS(=O)(=O)c2cccc(Cl)c2)CC1=O (stereo not drawn) | 35% | · | · | · | · | ·
SMILES | 12-LOX inh | TDP1 cell noCPT | DT40 TDP1 CPT | HT1080-NT tox | IL1B secr inh | HT1080 IDH1KD tx
N#Cc1ccc(Oc2ccc(Cl)c(Oc3ccc(C#N)c(C#N)c3)c2)cc1C#N | 31% | · | · | · | · | ·
CC1=NN2C(=N)/C(=C\c3ccc(SCc4ccccc4)o3)C(=O)N=C2S1 | 40µM* | -9% | -2% | 19% | 0 | 13%
COc1cc(NC(=O)CC2C(=O)N(c3cccc(C)c3)C(=O)N2Cc2ccc(F)cc2)cc(OC)c1 (stereo not drawn) | -47% | 21µM* | ? | · | · | ·
Cc1ncoc1C(=O)N1CCCC(C(=O)c2ccc(-c3ccccc3)c(F)c2)C1 (stereo not drawn) | -15% | ? | ? | -12% | -9 | -3%
CC(=O)N1c2c(cc(Br)cc2S(=O)(=O)N2CCN(c3cc(C)ccc3C)CC2)CC1C (stereo not drawn) | -7% | 15µM* | 16µM* | · | · | ·
O=C(CN1C2=NCCN2c2ccccc21)c1ccc2c(c1)OCO2 | 6% | ? | ? | 0% | -81* | ?
CC(C)CNC[C@H]1O[C@H](Cc2cc(CN3CCOCC3)on2)CC[C@@H]1O | 18%[176 µM] | · | · | · | · | ·
CCOc1ccc(Nc2nc(Cc3nnc(SCC(=O)c4ccc(C)c(C)c4)o3)cs2)cc1 | -1% | 16µM* | 29µM* | ? | 14 | ?
CCCCOc1ccc(C(=O)NCC2(c3ccccc3)CCOCC2)cc1 | -6% | ? | 21µM* | -5% | -14 | 0%
CC(C)(C)c1ccc(C(=O)C2CCCN(C(=O)C3CCOCC3)C2)cc1 (stereo not drawn) | 5% | 16µM* | ? | -1% | 26 | 18%
COC(=O)c1ccc(Cn2c(=O)cc(C(F)(F)F)c3c(C)nn(C)c32)cc1 | -25% | 15µM* | ? | · | · | ·
COc1ccc(-c2ccc3oc(-c4ccc(OC)cc4)c(-c4ccc(OC)cc4)c3c2)cc1 | 1% | ? | ? | 11% | 12 | 23%
CC(=O)NC12CC3CC(C1)CC(C(=O)NCc1ccc(Cl)cc1Cl)(C3)C2 | -21% | · | · | · | · | ·
O=C(Nc1ccc(F)cc1F)c1cc(-c2ccco2)nc2ccccc12 | 10µM*! | 16µM* | ? | -6% | 1 | -5%
COc1ccc(S(=O)(=O)N2CCCN(CC(=O)Nc3ccc(NC(C)=O)cc3)CC2)cc1 | -18% | -26% | 4% | 4% | -9 | 3%
Brc1ccc(CSc2ncn[nH]2)cc1 | 5% | -8% | -11% | -15% | -13 | -27%
CCOc1ccc(Nc2ncnc3ccc([N+](=O)[O-])cc23)cc1 | -1% | 6.5µM* | ? | -22% | -6 | -25%
CN(C)S(=O)(=O)N1CCCC(C(=O)c2ccc(-c3ccccc3)c(F)c2)C1 (stereo not drawn) | 9% | 15µM* | 16µM* | -9% | -5 | ?
